Results on 43 molecules are retold here after PubChem BioAssay AID1362 (SRMLSC, 2008).

The experiment in a line: growth inhibition of WT strain, primary screen, mitochondrial fusion inhibitor project, WT and mutant strains, chemical genetic (AID 1362). Particulars: mitochondrial fusion phenotypic screen, at 10 µM.
[1] abbreviates: WT strain, growth inhibition, stronger effect = higher value.

About 4,000 (2.1%) of roughly 190,000 compounds were called active. No stated cut-off is given here; in the data, active means inhibition above about 58%; inactive means the rest, inconclusive results apart; tested in S. cerevisiae. Shown is part of a subset that was picked to be rich in actives.

As for `OCC1(CCOc2ccccc2)CCN(Cc2cn[nH]c2-c2ccccc2)CC1`, the inhibition under setting [1] was 15.8% (inactive) and the inhibition (mutant strain inhibition) was determined as -2.31%.
As for `COc1ccc(NC(=S)NCCNC(C)=O)cc1`, the inhibition was 3.42% (inactive) under setting [1] and 8.02% (mutant strain inhibition).
As for `Cc1cccc(NC(=S)N2CCCC(c3nc4ccccc4[nH]3)C2)c1` (stereo unspecified), the inhibition by setting is: under setting [1], -10.4% (inactive); (mutant strain inhibition) 0.82%.
On to `COc1cccc(N(Cc2nnc3n2CCCCC3)C(=O)Nc2ccccc2F)c1`, for which the inhibition is 9.35% (inactive) under setting [1] and 6.31% (mutant strain inhibition).
The matching figures for `O=C(N/N=C/c1c(Cl)[nH]c2ccccc12)c1sc2ccccc2c1Cl`: 61.8% (active) and 41.3%.
Regarding `COc1ccc(C(=O)CSc2nnc(-c3ccco3)o2)cc1`, the inhibition was -6.52% (inactive) under setting [1] and -35.3% (mutant strain inhibition).
The like results for `Cc1ccc(NC(=S)N(Cc2ccco2)C(C)c2cccs2)cc1` (stereo unspecified) were, in that order, 75.8% (active) and 51.5%.
The like results for `CO/N=C/c1cn(-c2ccc(Cl)cc2)nn1` were, in that order, -5.72% (inactive) and -2.58%.
The like results for `CC(C)C(=O)Nc1oc(-c2ccccc2)cc1C#N` were, in that order, 8.16% (inactive) and -3.13%.
For `Cc1nc(NCCN)c(C#N)c2c1COC(C)(C)C2`, the inhibition under setting [1] was 24.4% (inactive) and the inhibition (mutant strain inhibition) is 10.2%.
On to `O=C(NCCc1c[nH]c2ccccc12)c1cc2ccccc2oc1=O`, for which the inhibition by setting is: under setting [1], 15.8% (inactive); (mutant strain inhibition) -4.03%.
Regarding `CC(=O)Nc1cccc(-c2cnc3ccccc3n2)c1`, the inhibition under setting [1] was 13.3% (inactive) and the inhibition (mutant strain inhibition) was 9.81%.
Consider `CC(C(=O)NC1CCCC1)N(c1ccc(Oc2ccccc2)cc1)S(C)(=O)=O` (stereo unspecified), for which the inhibition is 20.8% (inactive) under setting [1] and 6.65% (mutant strain inhibition).
The matching figures for `CC(C)Oc1ccc(CCc2n[nH]c(=S)n2Cc2ccccc2)cc1`: 13.3% (inactive) and 0.86%.
Take `Cc1cc(C)c2[nH]c(=O)c(CN(Cc3ccccc3)C(=S)NCCCN(C)C)cc2c1`: the inhibition was -2.4% (inactive) under setting [1] and 16.4% (mutant strain inhibition).
The matching figures for `CCOc1cccc(OCCCOc2cccc3cccnc23)c1`: 60.8% (active) and 26%.
The like results for `Cn1c(SCc2c(F)cccc2Cl)nnc1-c1cnccn1` were, in that order, 4.78% (inactive) and -6.62%.
Regarding `O=C(c1ccccc1)c1ccc(OCC(O)CN2CCCC2)cc1` (stereo unspecified), the inhibition under setting [1] is -8.18% (inactive) and the inhibition (mutant strain inhibition) was 5.68%.
As to `CSC1=N/C(=C\c2ccc3c(c2)OCO3)C(=O)S1`, the inhibition by setting is: under setting [1], 6.07% (inactive); (mutant strain inhibition) -0.28%.
For `COC(=O)C1=C(C)N(C)C(=S)NC1c1cc(OC)ccc1OC` (stereo unspecified), the inhibition by setting is: under setting [1], 4.73% (inactive); (mutant strain inhibition) 3.84%.
The like results for `COc1ccc(C(=O)CN(C(=O)c2ccc(Cl)cc2)N2C(=O)c3ccccc3C2=O)cc1` were, in that order, 6.73% (inactive) and 27.8%.
The matching figures for `Cc1cc(C)nc(NS(=O)(=O)c2ccc(N/C=C\C(=O)c3cccs3)cc2)n1`: -2.27% (inactive) and 7.04%.
The matching figures for `CCS(=O)(=O)Nc1cccc(-c2cc(-c3ccccc3)c3cc(C)ccc3n2)c1`: 69.3% (active) and -17.6%.
In the case of `FC(F)(F)COc1nc(N2CCCCC2)nc(N2CCNCC2)n1`, the inhibition was 3.34% (inactive) under setting [1] and 2.8% (mutant strain inhibition).
The like results for `COc1cc(NC(=S)NCc2ccc(S(N)(=O)=O)cc2)cc(OC)c1` were, in that order, -1.93% (inactive) and 4.18%.
Regarding `O=C(N/N=C/C=C/c1ccccc1)C1CC1(c1ccccc1)c1ccccc1` (stereo unspecified), the inhibition under setting [1] was 17.1% (inactive) and the inhibition (mutant strain inhibition) was determined as -3.76%.
The like results for `O=C(CCCN1C(=O)/C(=C/c2ccccc2)SC1=S)Nc1ccc(O)cc1` were, in that order, -11.2% (inactive) and 6.5%.
The matching figures for `CCC(C)c1ccc(NC(=S)NCc2ccccn2)cc1` (stereo unspecified): 71% (active) and 62.6%.
For `COC(=O)C1=C(C)N(C(C)c2ccccc2)C(=O)/C1=C\c1ccco1` (stereo unspecified), the inhibition runs as follows: under setting [1], 58.3% (active); (mutant strain inhibition) -4.58%.
For `Cc1ccccc1NC(=O)NC1(C(=O)N2CCCC2)CCCCC1`, the inhibition was -9.64% (inactive) under setting [1] and 7.72% (mutant strain inhibition).
The like results for `COc1cccc(/C=N/NC(=O)c2cccc([N+](=O)[O-])c2)c1OS(=O)(=O)c1ccc(C)cc1` were, in that order, -5.41% (inactive) and -3.16%.
The matching figures for `O=C(CCCn1c(=O)c2sccc2n(CC(=O)NCC2CCCO2)c1=O)NCc1ccco1` (stereo unspecified): 2.48% (inactive) and 3.2%.
With `c1ccc2c(CSCc3nc4ccccc4[nH]3)cccc2c1`, the inhibition is 74.6% (active) under setting [1] and 69.3% (mutant strain inhibition).
The like results for `CC(c1ccco1)N(C(=O)c1ccc(S(=O)(=O)N2CCCCC2)cc1)c1ccccn1` (stereo unspecified) were, in that order, 4.63% (inactive) and -4.51%.
The like results for `C=CCn1c(N)c(S(=O)(=O)c2cccs2)c2nc3ccccc3nc21` were, in that order, -1.23% (inactive) and 0.9%.
The matching figures for `CCOC(=O)c1cnc2[nH]c3ccccc3n2c1=O`: 2.43% (inactive) and -12.9%.
Turning to `CC(C)(C)Oc1ncc(Br)c(OC(C)(C)C)n1`, the inhibition is, setting by setting: under setting [1], 18.5% (inactive); (mutant strain inhibition) 15.1%.
The matching figures for `O=c1c2ccccc2nc2n1C1(CCCCC1)Cc1ccccc1-2`: 61.2% (active) and 9.31%.
With `CC1Cc2ccccc2N1C(=O)CSc1nnc(C2CC2)n1C` (stereo unspecified), the inhibition is, setting by setting: under setting [1], -5.06% (inactive); (mutant strain inhibition) 2.15%.
Turning to `O=C(CN1CCN(c2ccc(Cl)cc2)CC1)NCc1cccs1`, the inhibition under setting [1] is 14.4% (inactive) and the inhibition (mutant strain inhibition) was -1.49%.
Take `Cc1ccccc1C(=O)OC1OC(=O)C(Cl)=C1Nc1ccccc1` (stereo unspecified): the inhibition under setting [1] was 31% (inactive) and the inhibition (mutant strain inhibition) is 3.24%.
The like results for `COC(=O)Cc1ccc(N(Cc2ccccc2F)S(=O)(=O)c2ccc(Br)cc2)cc1` were, in that order, 69.7% (active) and 64.6%.
As to `Cc1ccc(-c2csc(NC(=O)c3cnccn3)n2)cc1C`, the inhibition under setting [1] was -10.3% (inactive) and the inhibition (mutant strain inhibition) is 14.6%.
